Common to all, as to assay: NCI-60 one-dose screen, 48 h (100 = growth as untreated, 0 = no growth, -100 = all killed)
What all share (conditions): 10 µM unless noted

Experiment [1] deals with NCI-H23 lung.
Experiment [2] relates to NCI-H226 lung.
The test system of experiment [3] is NCI-H322M lung.
Experiment [4] relates to HOP-62 NSCLC.
Experiment [5] has as its system NCI-H460 lung.
Experiment [6] concerns HOP-92 NSCLC.
Experiment [7] relates to NCI-H522 lung.
The test system of experiment [8] is A549/ATCC NSCLC.
Experiment [9] has as its system 786-0 renal.
Experiment [10] deals with COLO 205 colon.

The structures appear in SMILES notation. Compounds without any hit were thinned out: in the full panel of roughly 83,000, 20% have a hit.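 Plates (96-well) were seeded with cells, treated with compound at one concentration, and incubated for 48 hours before percent growth was determined.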 A number with no mark means an inactive call. Calls of active or inactive are those of the source. Rule for the calls: active = growth percent below 10; inactive = the rest.

For `CN(C)c1ccc(C(c2ccccc2)c2ccc(N(C)C)cc2)cc1`, the growth in experiment [1] was 79.1%; in experiment [2], 95.2%; in experiment [3] it was 128%; in [4], 104%; in experiment [5], 99%; in experiment [6] it was 63.4%. Further, the growth is 88.3% in experiment [7], 91.8% in [8], 97.5% in experiment [9] and 111% in [10].

As to `Cc1cc(C)cc(NC(=O)Cn2nncc2CN2C(=O)CSC2=O)c1`, the growth in [1] was 97.5%; in [2], 104%; in experiment [3], 109%; in experiment [4] it was 102%; in [5] it was 107%; in [6] it was 124%. Moreover, the growth in [7] was 94.5%; in experiment [8], 102%; in experiment [9], 108%; in [10], 108%.

For `O=C(OCc1ccc2c(Br)cc(Br)c(O)c2n1)c1cc2ccccc2[nH]1`, the growth in experiment [1] is -27.4% (active); in experiment [2], -66.5% (active); in experiment [3], 51.6%; in experiment [4] it was 13.7%; in [5], -38.7% (active); in experiment [6], -66.4% (active). For the same compound, the growth was -74.2% (active) in experiment [7], 14.5% in experiment [8], -78.2% (active) in experiment [9] and -74% (active) in experiment [10].

On to `CCCCN(CCCC)CCCN=c1nc2c(c(N)n1-c1ccccc1)c(=S)n(-c1ccccc1)c(=S)n2-c1ccccc1`, for which the growth in experiment [1] is -56.3% (active); in [2], -82.5% (active); in [3], -57.8% (active); in experiment [4] it was -99.6% (active); in experiment [5], -95.7% (active); in experiment [6], -66.9% (active). Also, the growth was -54.8% (active) in experiment [7], -38.4% (active) in experiment [8], -100% (active) in [9] and -74.1% (active) in experiment [10].

With `Nc1nc(N)c2cc(CNc3ccc(Cl)c(Cl)c3)ccc2n1`, the growth was 42.8% in experiment [1]; 45.2% in experiment [2]; 29.5% in experiment [3]; 43.1% in experiment [4]; -48.8% (active) in experiment [5]; -5.15% (active) in [6]. Further, the growth in experiment [7] was 13.4%; in experiment [8], 17.7%; in experiment [9], 9.65% (active); in experiment [10], -79.7% (active).

In the case of `Cc1ccc(O)c(Cc2ccccc2)c1`, the growth in experiment [1] is 101%; in experiment [2] it was 106%; in [3] it was 112%; in [4] it was 96.2%; in [5], 99%; in experiment [6], 52.7%. The growth in experiment [7] was 93.5%; in [8], 101%; in [9] it was 107%; in experiment [10], 111%.

`N#Cc1nc(-c2ccc(Cl)cc2)cc(-c2ccc(Nc3nc(N4CCCCC4)nc(N4CCCCC4)n3)cc2)c1N`: the growth is 92.1% in experiment [1]; 71.2% in experiment [2]; 109% in [3]; 94.8% in experiment [4]; 104% in experiment [5]; 101% in [6]. Moreover, the growth in [7] was 96.9%; in experiment [8], 106%; in [9], 103%; in [10], 113%.

For `CCSc1ccc([C@@H]2[C@@H](N)C(=O)N2c2cc(OC)c(OC)c(OC)c2)cc1`, the growth is 35.9% in [1]; 59.4% in [2]; 45.7% in experiment [3]; 41.8% in [4]; 12.2% in experiment [5]; 113% in experiment [6]. The growth in [7] was 18.7%; in experiment [8], 30.5%; in experiment [9] it was 31.7%; in experiment [10], -5.46% (active).

As for `COc1cc(C2=NOC(c3cc(OC)c(OC)c(OC)c3)C2)ccc1OCCCCOc1cc2c(cc1OC)C(=O)N1CCC[C@H]1C=N2` (stereo not given in full), the growth in [1] is -15.9% (active); in experiment [2] it was 9.32% (active); in experiment [3], -6.38% (active); in experiment [4] it was 9.48% (active); in experiment [5] it was -29.6% (active); in experiment [6], -29.3% (active). Moreover, the growth was -41.7% (active) in experiment [7], 6.75% (active) in experiment [8], -4.62% (active) in [9] and -78% (active) in experiment [10].

On to `CCCNC(=S)N/N=C(\C)c1ccccn1`, for which the growth in experiment [1] is 35.7%; in experiment [2] it was 21.5%; in experiment [3] it was 4.31% (active); in [4] it was 44%; in experiment [5], 17.7%; in experiment [6] it was 37.2%. Further, the growth was 56.4% in experiment [7], 31.7% in experiment [8], 20.4% in experiment [9] and 20.8% in experiment [10].

Consider `COc1cccc2nc(Nc3cccc(NC(=O)c4ccc(N5CCN(C)CC5)c(C(F)(F)F)c4)c3)ccc12`, for which the growth in experiment [1] is 62.6%; in [2] it was 43.2%; in [3] it was 42.6%; in [4], 18.2%; in experiment [5], -9.94% (active); in experiment [6] it was 13%. Besides, the growth in experiment [7] is -14.2% (active); in experiment [8], 25.3%; in experiment [9] it was -57.8% (active); in experiment [10], -59.2% (active).

Consider `O=C(Nc1ccc(Oc2ccc(NC(=O)Nc3ccccc3Cl)cc2)cc1)Nc1ccccc1Cl`, for which the growth in [1] was 41.8%; in experiment [2], 61.9%; in experiment [3] it was 75.7%; in experiment [4], 81%; in [5] it was 30.2%; in experiment [6], 38%. Moreover, the growth in [7] was -10.4% (active); in experiment [8], -3.15% (active); in experiment [9] it was 78.7%; in experiment [10], 49%.

On to `Clc1ncnc2scc(C3COc4ccccc4O3)c12` (stereo not given), for which the growth in experiment [1] is 95.9%; in [2], 75.3%; in [3] it was 98.6%; in experiment [4] it was 105%; in experiment [5], 106%; in [6] it was 78.9%. Also, the growth was 53.6% in experiment [7], 95.5% in experiment [8], 104% in experiment [9] and 100% in experiment [10].

Turning to `Nc1ccc(C(OC(=O)c2cc3ccccc3c(Cc3c(O)c(C(=O)OC(c4ccc(N)cc4)(c4ccc(N)cc4)c4ccc(N)cc4)cc4ccccc34)c2O)(c2ccc(N)cc2)c2ccc(N)cc2)cc1`, the growth was 9.92% (active) in experiment [1]; 30.8% in [2]; 3.77% (active) in [3]; 6.24% (active) in experiment [4]; 1.82% (active) in [5]; -6.69% (active) in experiment [6]. In addition, the growth in experiment [7] was 9.97% (active); in [8], 10.7%; in experiment [9], 23.5%; in experiment [10], -83.7% (active).
